# Assay results taken from PubChem BioAssay AID651871 (Sanford-Burnham Center for Chemical Genomics, 2012).
# Tested on: HL-1
# Test: protection of cardiomyocytes from stress damage, SAR follow-up, cell-based, panel, H9c2 and HL-1, ATP luminescence, set 2 (AID 651871);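 note: cells exposed to stressor for 2 h before ATP readout; reference of the scale not given here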
# Settings: H9c2/HL-1 cardiomyocytes, 2-deoxyglucose stress, with 2-deoxyglucose, run 3, at 19.8 µM (top of the series)
compound,measurement,value
COc1ccc2c(c1OC)C(=O)N1c3ccccc3C(=O)N(Cc3cccc(Cl)c3Cl)C21 (stereo unspecified),activity (protection/inhibition),22.5%
